In PubChem BioAssay AID1117359 (Southern Research Institute, 2015):
In all, about 1,500 compounds went through this assay and about 460 (31%) were called active.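 How the source made its calls: active means viability at or below 80% at any tested concentration, marking the compound as toxic; inactive means the rest.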 These entries were drawn from the full list. Results with a measured potency or affinity are listed apart.

Assay: viability loss in THP-1 monocytes – THP-1 cells, cytotoxicity control for Vif-APOBEC3G degradation inhibitor project, dose response (AID 1117359)
Details: THP-1 viability, CellTiter-Glo luminescence, 72 h; series mostly up to 40 µM
For `Cc1cc(NS(=O)(=O)c2cc(Cl)sc2Cl)no1`, the outcome was “inactive”.
With `Cc1cc(O)cc(O)c1C(=O)Cc1cnn(-c2ccccc2)c1` the outcome was “inactive”.
In the case of `CCC1=C2CC[C@H]3C(=O)NC(=O)[C@H]3[C@H]2[C@@]2(Cc3ccccc3)C(=NCC(=O)OC)OC(=O)N2C1=O`, the outcome is reported as “inactive”.
In the case of `CCN(CC)S(=O)(=O)c1cccc(NN=c2c(=O)c3ccccc3c2=O)c1`, the outcome is reported as “inactive”.
With `CCc1ccc2c(c1)cc(C)c1nnc(SCC(=O)Nc3cc(OC)c(OC)cc3C(=O)O)n12` the outcome was “inactive”.
For `COC/C=C/C1=CC2=CC(=O)C(C)(OC(=O)c3cnc4ccccc4n3)C(=O)C2=CN1c1ccccc1` (centres undefined), the outcome was “inactive”.
For `Nc1ccc2c(O)cc(S(=O)(=O)O)cc2c1`, the outcome was “inactive”.
With `CCOC(=O)C1CCN(c2ncnc3cc(OC)c(OC)cc23)CC1` the outcome was “inactive”.
In the case of `O=C(O)C1OC(Oc2c(-c3ccc(O)c(O)c3)oc3cc(O)cc(O)c3c2=O)C(O)C(O)C1O` (centres undefined), the outcome is reported as “inactive”.
With `COC(=O)C1=C(O)/C(=C\c2ccc(CNC(=O)C(=O)Nc3ccc(C)cc3)o2)N=C1C` the outcome was “inactive”.
In the case of `CC(Sc1nnc(C2CC2)n1C)C(=O)Nc1ccc(N2CCOCC2)cc1` (centres undefined), the outcome is reported as “inactive”.
With `CC1=C(C#N)C(=O)N(C2CCS(=O)(=O)C2)C(=O)/C1=C\c1ccco1` (centres undefined) the outcome was “inactive”.
With `O=C1c2ccccc2C(=O)N1/N=C/c1ccc(O)c(O)c1O` the outcome was “inactive”.
For `Nc1ccc(Nc2ccccc2)c(S(=O)(=O)O)c1`, the outcome was “inactive”.
With `Cc1ccc(NC(=O)COc2ccc(/C=N/NC(=O)CSCc3ccccc3)cc2)cc1` the outcome was “inactive”.
With `CCCCC1=CC2=CC(=O)C(C)(OC(=O)c3cnc4ccccc4n3)C(=O)C2=CO1` (centres undefined) the outcome was “inactive”.
With `c1cnc(N2CCN(c3cnccn3)CC2)nc1` the outcome was “inactive”.
With `COc1ccc(CN2CCNC(=O)C2CC(=O)NC2CCCC2)cc1OC` (centres undefined) the outcome was “inactive”.
With `CCN(CC)S(=O)(=O)c1ccc(C(=O)NCc2n[nH]c(=S)n2-c2ccccc2OC)cc1` the outcome was “inactive”.
In the case of `Cc1ccc2c(c1)NC(=O)c1cc([N+](=O)[O-])ccc1O2`, the outcome is reported as “inactive”.
With `NS(=O)(=O)c1ccc(NC(=O)COC(=O)CC2Sc3ccccc3NC2=O)cc1` (centres undefined) the outcome was “inactive”.
For `CCOC(=O)c1ccc(NS(=O)(=O)c2ccc3oc(=O)[nH]c3c2)cc1`, the outcome was “inactive”.
With `COC(=O)c1ccc(C(=O)OC)c(NC(=O)Cc2cccs2)c1` the outcome was “inactive”.
For `COc1ccc(CCNC(=O)/C=C/c2ccco2)cc1`, the outcome was “inactive”.
For `CC[C@H](C)[C@H](NC(N)=O)C(=O)NCCc1ccc(OC)cc1`, the outcome was “inactive”.
In the case of `Nc1ccc(Oc2ncccn2)cc1`, the outcome is reported as “inactive”.
With `CCOC(=O)c1[nH]nc(-c2c(O)cc(C)cc2O)c1-c1csc(C)n1` the outcome was “inactive”.
In the case of `O=C(Nc1ccccc1)c1ccc(S(=O)(=O)N(CCO)CCO)cc1`, the outcome is reported as “inactive”.
With `CC(C)OCCCNC(=O)c1cccs1` the outcome was “inactive”.
For `CC(C)CN1C(=O)c2ccc(C(=O)Nc3ccc(O)cc3C(=O)O)cc2C1=O`, the outcome was “inactive”.
In the case of `CS(=O)(=O)c1ccc(Cl)c(NC(=O)COC(=O)COc2ccc3c(c2)CCC3)c1`, the outcome is reported as “inactive”.
In the case of `CCOc1ccc(NC(=O)CCS(=O)(=O)c2ccc(Br)cc2)cc1`, the outcome is reported as “inactive”.
In the case of `Cc1ccsc1C=Nc1ccc(O)cc1`, the outcome is reported as “inactive”.
In the case of `Oc1ccc(N=Cc2sc3ccccc3c2Cl)cc1`, the outcome is reported as “inactive”.
With `Cc1nccn1CC(=O)N/N=C/c1ccc(O)c(O)c1` the outcome was “inactive”.
With `NC(=S)N=Nc1c(O)cc(O)c2[nH]c(=O)ccc12` the outcome was “inactive”.
In the case of `Cc1n[nH]c(=S)n(NC(=O)/C=C/C(=O)Nn2c(=S)[nH]nc(C)c2=O)c1=O`, the outcome is reported as “inactive”.
For `CCN(CC)C(=O)NCc1c(C)cc(C)cc1C`, the outcome was “inactive”.
In the case of `CCOC(=O)C(=O)Cc1cccnn1`, the outcome is reported as “inactive”.
For `CC(=O)c1ccc(S(=O)(=O)Nc2cccc(-n3cnnn3)c2)cc1`, the outcome was “inactive”.
With `CC1CCC(NC(=O)CCS(=O)(=O)c2ccc3c(c2)CCN3C(=O)C2CC2)CC1` (centres undefined) the outcome was “inactive”.
With `CCc1ccc(-c2nc(SCC(=O)c3c(N)n(C4CC4)c(=O)[nH]c3=O)n[nH]2)cc1` the outcome was “inactive”.
With `COCCn1c(SCC(=O)N2CCC(C)CC2)nc2c([nH]c3ccccc32)c1=O` the outcome was “inactive”.
With `O=C(c1ccc2nc(-c3ccco3)c(-c3ccco3)nc2c1)N1CCN(c2ncccn2)CC1` the outcome was “inactive”.
In the case of `N#Cc1ccccc1S(=O)(=O)N1CCN(C(=O)CN2CCCC2c2cccs2)CC1` (centres undefined), the outcome is reported as “inactive”.
With `Cc1ccccc1OCC(=O)OCC(=O)c1ccc(OC(=O)c2ccccc2)cc1` the outcome was “inactive”.
For `COc1ccccc1OCC(=O)NCC1CCCN(Cc2cnn(C(C)C)c2)C1` (centres undefined), the outcome was “inactive”.
In the case of `Cc1cc(C(=O)NNC(=O)CCC2CCCCC2)c(C)o1`, the outcome is reported as “inactive”.
For `CCOc1ccc(N(CC(=O)NCCC2=CCCCC2)S(=O)(=O)c2ccccc2)cc1`, the outcome was “inactive”.
For `O=C(c1cc(COc2cccc3cccnc23)on1)N1CCC[C@H]1CO`, the outcome was “inactive”.
In the case of `CC(Oc1cccc2cccnc12)C(=O)N/N=C/c1ccc2c(c1)OCO2` (centres undefined), the outcome is reported as “inactive”.
With `CC(=O)Nc1ccc(NC(=O)CN(c2cccc(C(C)=O)c2)S(C)(=O)=O)cc1` the outcome was “inactive”.
In the case of `COc1ccc(-n2c(Cc3cccn3C)nnc2SCC(=O)Nc2ccccc2)cc1`, the outcome is reported as “inactive”.
With `CCOC(=O)c1cc2c(n(-c3ccccc3)c1=O)CC(C)(C)CC2=O` the outcome was “inactive”.
In the case of `Cn1c(N)c(C(=O)CCl)c(=O)n(Cc2ccccc2)c1=O`, the outcome is reported as “inactive”.
With `O=C(O)c1cc(-c2ccccc2)on1` the outcome was “inactive”.
With `CN1CCN(C(CNC(=O)c2ccc(Br)o2)c2ccc(F)cc2)CC1` (centres undefined) the outcome was “inactive”.
With `CC(NC(=O)CSc1nnc2n1CCCCC2)c1ccccc1Cl` (centres undefined) the outcome was “inactive”.
With `COc1cc(CN2CCNC(=O)C2CC(=O)N(Cc2nccn2C)C(C)C)cc(OC)c1` (centres undefined) the outcome was “inactive”.
